Data from PubChem BioAssay AID1159580 (chemical genetic matrix, 2015).
The campaign covered roughly 5,500 compounds. About 2,000 (36%) were called active. Roughly 18% stayed inconclusive and do not appear here. Rule as the data show it: active = normalized growth mostly below about 0.91 (no sharp cut-off); inconclusive = no clear call, values can overlap the other calls; inactive = mostly above about 0.92. This is one part of the list.

Test: chemical genetic growth profiling, strain panel (AID 1159580);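 also: tested at 20 µM; growth read once vehicle control cultures reached saturation at 30 °C; 1 = growth at the plate median or of vehicle wells; lower values mean less growth of the strain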
Conditions: growth OD

Measured: normalized growth

COc1ccccc1OCCNCC(O)COc1cccc2[nH]c3ccccc3c12 (stereo unspecified)
inactive: S. cerevisiae deletion strains, locus YKL009W, strain mrt4, active compounds read low 1.01 | S. cerevisiae deletion strains, locus YKL068W, active compounds read low 1.01 | S. cerevisiae deletion strains, locus YKL085W, strain MDH1 (second series), active compounds read low 1.01 | S. cerevisiae deletion strains, locus YKL085W, strain MDH1, active compounds read low 1.01 | S. cerevisiae deletion strains, locus YKL160W, strain elf1, active compounds read low 1.01 | S. cerevisiae deletion strains, locus YKL190W, strain CNB1, active compounds read low 0.997 | S. cerevisiae deletion strains, locus YKR001C, strain vps1, active compounds read low 1.05 | S. cerevisiae deletion strains, locus YKR026C, strain gcn3, active compounds read low 1.02 | S. cerevisiae deletion strains, locus YKR091W, strain srl3, active compounds read low 1.01 | S. cerevisiae deletion strains, locus YLL001W, strain dnm1, active compounds read low 1.01 | S. cerevisiae deletion strains, locus YLL026W, active compounds read low 1.02 | S. cerevisiae deletion strains, locus YLL041C, strain sdh2, active compounds read low 1.01 | S. cerevisiae deletion strains, locus YLR027C, strain aat2, active compounds read low 1.01 | S. cerevisiae deletion strains, locus YLR039C, strain RIC1, active compounds read low 1.09 | S. cerevisiae deletion strains, locus YLR058C, strain SHM2, active compounds read low 1 | S. cerevisiae deletion strains, locus YLR102C, strain apc9, active compounds read low 1 | S. cerevisiae deletion strains, locus YLR113W, strain HOG1, active compounds read low 0.987 | S. cerevisiae deletion strains, locus YLR221C, strain rsa3, active compounds read low 1.01 | S. cerevisiae deletion strains, locus YLR258W, strain gsy2, active compounds read low 1.02 | S. cerevisiae deletion strains, locus YLR262C, strain YPT6 (second series), active compounds read low 1.05 | S. cerevisiae deletion strains, locus YLR262C, strain YPT6, active compounds read low 1.06 | S. cerevisiae deletion strains, locus YLR268W, strain sec22, active compounds read low 1.01 | S. cerevisiae deletion strains, locus YLR320W, strain mms22, active compounds read low 1.02 | S. cerevisiae deletion strains, locus YLR330W, strain CHS5, active compounds read low 1.01 | S. cerevisiae deletion strains, locus YLR342W, strain FKS1 (second series), active compounds read low 0.993 | S. cerevisiae deletion strains, locus YLR342W, strain FKS1, active compounds read low 1.01 | S. cerevisiae deletion strains, locus YLR357W, strain rsc2, active compounds read low 1 | S. cerevisiae deletion strains, locus YLR370C, strain arc18, active compounds read low 1.01 | S. cerevisiae deletion strains, locus YLR371W, strain rom2, active compounds read low 1.01 | S. cerevisiae deletion strains, locus YLR384C, strain iki3, active compounds read low 1.03 | S. cerevisiae deletion strains, locus YLR418C, strain cdc73, active compounds read low 0.999 | S. cerevisiae deletion strains, locus YML016C, strain PPZ1, active compounds read low 1.01 | S. cerevisiae deletion strains, locus YML032C, strain rad52, active compounds read low 1.02 | S. cerevisiae deletion strains, locus YML120C, strain ndi1, active compounds read low 1.01 | S. cerevisiae deletion strains, locus YML124C, strain tub3, active compounds read low 1.02 | S. cerevisiae deletion strains, locus YMR058W, strain fet3, active compounds read low 1.03 | S. cerevisiae deletion strains, locus YMR078C, strain ctf18, active compounds read low 1.02 | S. cerevisiae deletion strains, locus YMR125W, strain sto1, active compounds read low 1.01 | S. cerevisiae deletion strains, locus YMR129W, active compounds read low 1.01 | S. cerevisiae deletion strains, locus YMR205C, strain PFK2, active compounds read low 1.04 | S. cerevisiae deletion strains, locus YMR223W, strain ubp8, active compounds read low 1 | S. cerevisiae deletion strains, locus YMR231W, strain pep5, active compounds read low 1.01 | S. cerevisiae deletion strains, locus YMR263W, strain SAP30, active compounds read low 0.979 | S. cerevisiae deletion strains, locus YMR307W, strain GAS1, active compounds read low 0.972 | S. cerevisiae deletion strains, locus YNL067W, strain RPL9B, active compounds read low 0.962 | S. cerevisiae deletion strains, locus YNL071W, strain lat1, active compounds read low 0.996 | S. cerevisiae deletion strains, locus YNL128W, strain TEP1, active compounds read low 1 | S. cerevisiae deletion strains, locus YNL153C, strain GIM3, active compounds read low 1 | S. cerevisiae deletion strains, locus YNL183C, strain NPR1, active compounds read low 0.962 | S. cerevisiae deletion strains, locus YNL209W, strain ssb2, active compounds read low 1.02 | S. cerevisiae deletion strains, locus YNL233W, strain BNI4, active compounds read low 1 | S. cerevisiae deletion strains, locus YNL248C, strain rpa49, active compounds read low 1.02 | S. cerevisiae deletion strains, locus YNL250W, strain rad50, active compounds read low 1 | S. cerevisiae deletion strains, locus YNL271C, strain bni1, active compounds read low 1.02 | S. cerevisiae deletion strains, locus YNL298W, strain CLA4, active compounds read low 1.03 | S. cerevisiae deletion strains, locus YNL307C, strain MCK1, active compounds read low 1.01 | S. cerevisiae deletion strains, locus YNL322C, strain KRE1 (second series), active compounds read low 0.989 | S. cerevisiae deletion strains, locus YNL322C, strain KRE1, active compounds read low 1 | S. cerevisiae deletion strains, locus YNR049C, strain mso1, active compounds read low 1.01 | S. cerevisiae deletion strains, locus YNR052C, strain pop2, active compounds read low 1.01 | S. cerevisiae deletion strains, locus YOL006C, strain TOP1, active compounds read low 1 | S. cerevisiae deletion strains, locus YOL012C, strain htz1 0.91 | S. cerevisiae deletion strains, locus YOL147C, strain pex11, active compounds read low 1.01 | S. cerevisiae deletion strains, locus YOR001W, strain rrp6, active compounds read low 1.01 | S. cerevisiae deletion strains, locus YOR061W, strain CKA2, active compounds read low 1.01 | S. cerevisiae deletion strains, locus YOR069W, strain VPS5, active compounds read low 0.997 | S. cerevisiae deletion strains, locus YOR070C, strain gyp1, active compounds read low 1 | S. cerevisiae deletion strains, locus YOR080W, strain dia2, active compounds read low 1 | S. cerevisiae deletion strains, locus YOR083W, strain WHI5, active compounds read low 1 | S. cerevisiae deletion strains, locus YOR106W, strain vam3, active compounds read low 1.02 | S. cerevisiae deletion strains, locus YOR136W, strain idh2, active compounds read low 1.02 | S. cerevisiae deletion strains, locus YOR144C, strain elg1, active compounds read low 1.02 | S. cerevisiae deletion strains, locus YOR184W, strain ser1, active compounds read low 0.999 | S. cerevisiae deletion strains, locus YOR231W, strain MKK1, active compounds read low 0.999 | S. cerevisiae deletion strains, locus YOR265W, strain rbl2, active compounds read low 0.996 | S. cerevisiae deletion strains, locus YOR270C, strain vph1, active compounds read low 1.03 | S. cerevisiae deletion strains, locus YOR290C, strain snf2, active compounds read low 1.01 | S. cerevisiae deletion strains, locus YOR316C, strain cot1, active compounds read low 1.02 | S. cerevisiae deletion strains, locus YPL051W, strain arl3, active compounds read low 1.01 | S. cerevisiae deletion strains, locus YPL055C, strain LGE1, active compounds read low 1.01 | S. cerevisiae deletion strains, locus YPL078C, strain atp4, active compounds read low 1.03 | S. cerevisiae deletion strains, locus YPL106C, strain sse1, active compounds read low 1.02 | S. cerevisiae deletion strains, locus YPL240C, strain hsp82, active compounds read low 1.01 | S. cerevisiae deletion strains, locus YPL241C, strain CIN2, active compounds read low 0.996 | S. cerevisiae deletion strains, locus YPL256C, strain CLN2, active compounds read low 0.994 | S. cerevisiae deletion strains, locus YPR119W, strain clb2, active compounds read low 1.02 | S. cerevisiae deletion strains, locus YPR141C, strain kar3, active compounds read low 1.03 | S. cerevisiae deletion strains, locus YPR163C, strain tif3, active compounds read low 1.02 | S. cerevisiae deletion strains, locus YPR167C, strain met16, active compounds read low 1.02 | S. cerevisiae deletion strains, strain wtn01, active compounds read low 1.01 | S. cerevisiae strains, strain wild type, active compounds read low 0.984
